Assay outcomes from PubChem BioAssay.
miR-21 act = qHTS Assay for Modulators of miRNAs and/orActivators of miR-21 | HeLa miR-21 FLuc reporter, luciferase, 48 h | Potency, µM (top dose mostly 38.3 µM), without a hit: at the top dose activity change, positive = activation, actives largely listed as activators | 340,000 tested, under 10 active | AID 2288, 2010;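 also: % of control where 0% means no effect; miR-21 action dims this reporter so a rising signal means less miR-21 action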
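Luminescence from a firefly luciferase reporter carrying a miR-21 binding site downstream, stably expressed under a CMV promoter in HeLa cells that make miR-21 endogenously, reports miRNA modulation after 48 h compound exposure up to approximately 40uM final.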
TDP1 inh = qHTS Assay for Inhibitors of Tyrosyl-DNA Phosphodiesterase (TDP1); Tyrosyl-DNA phosphodiesterase 1 (Homo sapiens), Q9NUW8; recombinant TDP1, AlphaScreen DNA substrate cleavage; Potency, µM (top dose mostly 130 µM), inactives show at the top dose activity change, negative = inhibition, actives largely listed as inhibitors; 350,000 compounds, 0.28% hits; AID 485290, 2010; also: potency is read from the fitted curve at half-maximal effect; % is scaled to controls: 0 for no effect and ±100 for the full control effect; nearly all actives have a fitted effect of over 40% in size
Target sequence (Q9NUW8 whole entry, looked up): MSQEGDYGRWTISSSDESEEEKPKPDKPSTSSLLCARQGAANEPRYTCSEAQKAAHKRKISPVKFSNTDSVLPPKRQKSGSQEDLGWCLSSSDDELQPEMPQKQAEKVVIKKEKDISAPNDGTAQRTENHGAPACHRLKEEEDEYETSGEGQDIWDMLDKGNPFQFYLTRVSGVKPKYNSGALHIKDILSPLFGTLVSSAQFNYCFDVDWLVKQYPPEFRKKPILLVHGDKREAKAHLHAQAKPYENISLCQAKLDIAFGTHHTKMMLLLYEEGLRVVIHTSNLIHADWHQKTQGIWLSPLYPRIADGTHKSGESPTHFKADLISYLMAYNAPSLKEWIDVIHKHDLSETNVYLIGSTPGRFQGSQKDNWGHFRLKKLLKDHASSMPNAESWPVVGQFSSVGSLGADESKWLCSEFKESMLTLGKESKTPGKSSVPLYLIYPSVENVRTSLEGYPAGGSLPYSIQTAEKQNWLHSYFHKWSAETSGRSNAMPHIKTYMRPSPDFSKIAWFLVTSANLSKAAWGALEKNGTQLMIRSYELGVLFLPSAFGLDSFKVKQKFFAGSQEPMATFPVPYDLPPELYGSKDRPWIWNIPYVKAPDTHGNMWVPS
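Steps: enzyme plus compound, 15 min RT; add biotin/phosphotyrosine-FITC oligonucleotide (15 nM final), react 5 min; add donor/acceptor beads (10 ug/ml final), 10 min; read AlphaScreen. Tdp1 at 1 nM final.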
TDP1 cell noCPT = qHTS for Inhibitors of human tyrosyl-DNA phosphodiesterase 1 (TDP1): qHTS in cells in absence of CPT; DT40 Tdp1-/- hTDP1 cells, no CPT, ATP luminescence, 48 h; Potency, µM (series often up to 46.2 µM), for inactives: at the top dose activity change, negative = growth inhibition, most hits filed as inhibitors; 420,000 compounds, 15% hits; also: potency is read from the fitted curve at half-maximal effect; % is scaled to controls: 0 for no effect and ±100 for the full control effect; nearly all actives have a fitted effect of over 55% in size
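Growth kinetics read by CellTiter-Glo luminescence after ≥48 hr at 37 °C. Cells: DT40 Tdp1-/- stably carrying human TDP1, 400 per well, compound exposure in the absence of CPT (DMSO vehicle).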
uPA generation = qHTS for Inhibitors of Cell Surface uPA Generation | AID 540303, 2011 | cell surface uPA generation assay, qHTS | Potency, µM (doses to about 38.3 µM), inactives show at the highest dose activity change, negative = inhibition, hits mostly inhibitors | 330,000 compounds, 0.31% hits; active = well fitted inhibition curve with a large enough effect; inconclusive = small, poorly fitted or top-dose-only effect; inactive = no such curve, though single readings can be large or run the other way; tested in mouse RAW 264.7 cells; also: potency is read from the fitted curve at half-maximal effect; % is scaled to controls: 0 for no effect and ±100 for the full control effect; nearly all actives have a fitted effect of over 55% in size
DT40 TDP1 CPT = qHTS for Inhibitors of human tyrosyl-DNA phosphodiesterase 1 (TDP1): qHTS in cells in presence of CPT | chicken DT40 Tdp1-/-;hTDP1 cells + 20 nM CPT, ATP luminescence, 48 h | Potency, µM (highest dose often 46.2 µM), without a hit: top-dose activity change, negative = growth inhibition, actives largely listed as inhibitors | 420,000 compounds, 12% hits | AID 686979, 2013; also: potency is read from the fitted curve at half-maximal effect; % is scaled to controls: 0 for no effect and ±100 for the full control effect; nearly all actives have a fitted effect of over 55% in size
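Chicken DT40 Tdp1-/- cells stably complemented with human TDP1 were seeded at 400 cells/well in medium containing 20 nM camptothecin, exposed to pin-transferred compounds, and grown at 37 °C for at least 48 hr. Viability was read as ATP luminescence.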
* marks the source's active call; other numbers are inactive results; ? = inconclusive; . = not tested or not shown; ! = a repeat was not active; [ ] = dose if it differs, or a comment. This is a sample that favours compounds with a hit; in the whole collection about 16% have one here. Unless noted, calls follow the shape of the dose curve; as a rule, active = well fitted curve in the direction sought with a large enough effect; inconclusive = small, poorly fitted or top-dose-only effect, or another doubt; inactive = no such curve, though single readings can be large; an effect the other way counts as inactive or inconclusive.

SMILES | miR-21 act | TDP1 inh | TDP1 cell noCPT | uPA generation | DT40 TDP1 CPT
O/N=C/c1ccccc1Oc1ccc(Cl)cc1 | 13% | 0% | 16µM* | 13% | ?
O=C(CSc1nc2c(c(C(F)(F)F)n1)CCc1ccccc1-2)NCc1ccccc1 | -7% | -3% | 26µM* | 1% | ?
CCCCC/C=C\C[C@@H](O)/C=C/C=C/C=C\[C@@H](O)CCCC(=O)O | . | 5% | -4%[0.628 µM] | . | -4%[0.628 µM]
COc1ccc(NC(=O)CN(C)S(=O)(=O)c2ccccc2)c([N+](=O)[O-])c1 | -6% | 5% | -16% | . | 18%
COc1cc(/C=N/N=C(N)N)ccc1OCc1ccccc1Cl | ? | 5% | 15µM* | ? | ?
Cc1cc2nc3c(=O)[nH]c(=O)[nH]c3nc2c([N+](=O)[O-])c1N | 1% | 40µM* | -13% | -1% | -23%
Cn1cccc1C(=O)/C(C#N)=C/c1ccc(F)cc1 | 0% | . | -1% | 4% | -5%
CCCC[C@@H]1C[C@H]1C(NC(=O)c1ccco1)c1ccc(Cl)cc1 (stereo partly drawn) | . | -1% | . | . | .
CCOc1ccccc1CNc1ncnc2onc(-c3ccc(F)cc3)c12 | -4% | 2% | 23µM* | . | 16µM*
O=C1c2ccccc2S(=O)(=O)c2cc(N3CCC(C(=O)N4CCCCC4)CC3)ccc21 | . | . | 18µM* | -16% | 21µM*
CC1CN(S(=O)(=O)c2cccc(C(=O)N=c3sccn3C)c2)CC(C)O1 (stereo not drawn) | . | 0% | ? | -7% | 18µM*
COc1ccc(/C=N/N=C/c2ccc(OC)c(OC)c2)cc1OC | -1% | 5% | -23% | 2% | -13%
O=C1C(=O)N(CCN2CCOCC2)C(c2ccc(Cl)cc2)/C1=C(/O)c1ccc(S(=O)(=O)N2CCOCC2)cc1 (stereo not drawn) | 0% | 3% | -6% | 4% | -8%
CC(=O)c1ccccc1NC(=O)c1cc(S(=O)(=O)N2CCOCC2)ccc1N1CCCC1 | . | 2% | 21µM* | 21% | ?
Cn1c(=O)c2c(nc(SCc3cccnc3)n2Cc2ccc(F)cc2)n(C)c1=O | 1% | -3% | 23µM* | -10% | 21µM*
Clc1cccc(/C=N/Nc2nc(Cl)nc3ccccc23)c1 | -48% | 6% | ? | -2% | 23µM*
COc1cc(C(=O)NCCCNc2nc3cc(C)cc(C)c3cc2C#N)cc(OC)c1OC | -21% | 0% | ? | -1% | ?
CC(C)COc1ccc(CNC(=S)Nc2ccccc2)cc1Cl | 13% | . | 26µM* | -6% | ?
COc1cccc(C(C)NC(=O)c2c(F)cccc2Cl)c1 (stereo not drawn) | -1% | 2% | -12% | -4% | 2%
CCOc1cc(-c2ccccc2)nc2c1CN(S(=O)(=O)c1ccc(C)cc1)C(c1cccc(Cl)c1)C2 (stereo not drawn) | . | . | 9.2µM* | . | ?
COC(=O)C1=C(N)Oc2cc(N(C)C)ccc2C1c1ccccc1OC (stereo not drawn) | 20% | 12% | 4.6µM* | -7% | 4.6µM*
COc1ccc(NC(=O)C2CCN(c3nc(-c4ccc(OC)cc4)no3)CC2)cc1 | -4% | . | ? | 5% | ?
Cc1ccccc1NC(=O)Nc1ccccc1Br | -14% | 6% | ? | -15% | 10µM*
O=C(N/N=C/c1cc([N+](=O)[O-])ccc1O)Nc1ccccc1 | 3% | 8% | ? | 2% | ?
COc1ccc(C(=O)COC(=O)c2ccc(NC(=O)c3ccccc3)cc2)cc1 | -5% | 5% | -14% | . | 0%
SMILES | miR-21 act | TDP1 inh | TDP1 cell noCPT | uPA generation | DT40 TDP1 CPT
Cc1ccc(Nc2nc(N/N=C/c3c[nH]c4ccccc34)nc(N3CCOCC3)n2)cc1 | -21% | 5% | 8.2µM* | -2% | 21µM*
COc1ccc(CN2CCN(Cc3ccccc3)C(CCO)C2)cc1OC (stereo not drawn) | 1% | 0% | -13% | -8% | -30%
CC(C)Oc1ccc(CCC(=O)NNC(=S)Nc2ccccc2)cc1 | -1% | -2% | 18µM* | -5% | -23%
Cc1ccc(C(=O)CC(C(=O)O)n2cnc([N+](=O)[O-])n2)cc1 (stereo not drawn) | -3% | 6% | ? | -3% | ?
COc1ccc(N2CCCC2)c(NC(=O)c2ccc([N+](=O)[O-])o2)c1 | 7% | 19% | 18µM* | . | 7.3µM*
Oc1ccccc1CNCC12CC3CC(CC(C3)C1)C2 | -3% | . | ? | 0% | ?
CC(Nc1c([N+](=O)[O-])c(=O)oc2ccccc12)C(Cl)c1ccccc1 (stereo not drawn) | 4% | 4% | 23µM* | -11% | ?
COc1ccccc1Cn1cnc2cccnc21 | -2% | 2% | 7% | 5% | -20%
Cc1nn(-c2ccccc2)c(C)c1C(=O)OCC(=O)Nc1ccccc1 | . | -1% | -27% | -8% | ?
Cc1cc(-n2c(C)cc(C(=O)CSc3ccc4c(c3)OCCO4)c2C)no1 | -3% | 4% | 26µM* | 0% | ?
O=C(CCNC(=O)c1ccc([N+](=O)[O-])cc1)Nc1cccc(S(=O)(=O)N2CCCCC2)c1 | 22% | 6% | ? | 7% | ?
Cc1ccc(S(=O)(=O)Nc2cc(S(=O)(=O)c3ccc(C)cc3)c(O)c3cccnc23)cc1 | . | 18% | . | . | .
COc1ccc(-c2nc3sc(CCNC(=O)Cc4ccc(Cl)cc4)c(C)n3n2)cc1 | -17% | 3% | ? | . | ?
COc1ccc(N2CCN(C(=O)C3CCCN(S(=O)(=O)c4cccc5cccnc45)C3)CC2)cc1 (stereo not drawn) | 19% | 1% | ? | 1% | 16µM*
C(=C\c1ccccc1)/CN1CCN(C(c2ccnc3ccccc23)c2nnnn2C2CCCCC2)CC1 (stereo not drawn) | . | . | 18µM* | . | 23µM*
CC(=O)Oc1ccccc1N(C(C)=O)S(=O)(=O)c1ccc2ccccc2c1 | -24% | 5% | -20% | 0% | -15%
CC12CC(NC(=O)N1c1ccc(C(=O)N3CCN(c4ccc(F)cc4)CC3)cc1)c1ccccc1O2 (stereo not drawn) | 14% | 6% | ? | -18% | ?
CCn1c2ccccc2c2cc(CN3CCN(Cc4cc(OC)ccc4O)CC3)ccc21 | -2% | 7% | ? | 0% | 26µM*
